Measurements: PubChem BioAssay (Tox21)
Inconclusive results are not listed. Entries that show only a call come without a potency. A number with no mark means an inactive call. Calls of active or inactive are those of the source. Unless noted, calls follow the shape of the dose curve; as a rule, active = well fitted curve in the direction sought with a large enough effect in the repeat runs; inconclusive = weak or mixed curves; inactive = no such curve, though single readings can be large; an effect the other way counts as inactive or inconclusive.

Assays:
[1] = biological target: Aryl hydrocarbon receptor (Homo sapiens) (UniProt P35869); experiment: qHTS assay to identify small molecule that activate the aryl hydrocarbon receptor (AhR) signaling pathway (AID 743085);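 also: HG2L7.5c1 human HepG2 liver cells with stably integrated DRE-driven firefly reporter; series mostly up to about 70 µM; nearly all actives have a fitted effect of over 15% in size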
Aryl hydrocarbon receptor (Homo sapiens), sequence (P35869 whole entry, looked up): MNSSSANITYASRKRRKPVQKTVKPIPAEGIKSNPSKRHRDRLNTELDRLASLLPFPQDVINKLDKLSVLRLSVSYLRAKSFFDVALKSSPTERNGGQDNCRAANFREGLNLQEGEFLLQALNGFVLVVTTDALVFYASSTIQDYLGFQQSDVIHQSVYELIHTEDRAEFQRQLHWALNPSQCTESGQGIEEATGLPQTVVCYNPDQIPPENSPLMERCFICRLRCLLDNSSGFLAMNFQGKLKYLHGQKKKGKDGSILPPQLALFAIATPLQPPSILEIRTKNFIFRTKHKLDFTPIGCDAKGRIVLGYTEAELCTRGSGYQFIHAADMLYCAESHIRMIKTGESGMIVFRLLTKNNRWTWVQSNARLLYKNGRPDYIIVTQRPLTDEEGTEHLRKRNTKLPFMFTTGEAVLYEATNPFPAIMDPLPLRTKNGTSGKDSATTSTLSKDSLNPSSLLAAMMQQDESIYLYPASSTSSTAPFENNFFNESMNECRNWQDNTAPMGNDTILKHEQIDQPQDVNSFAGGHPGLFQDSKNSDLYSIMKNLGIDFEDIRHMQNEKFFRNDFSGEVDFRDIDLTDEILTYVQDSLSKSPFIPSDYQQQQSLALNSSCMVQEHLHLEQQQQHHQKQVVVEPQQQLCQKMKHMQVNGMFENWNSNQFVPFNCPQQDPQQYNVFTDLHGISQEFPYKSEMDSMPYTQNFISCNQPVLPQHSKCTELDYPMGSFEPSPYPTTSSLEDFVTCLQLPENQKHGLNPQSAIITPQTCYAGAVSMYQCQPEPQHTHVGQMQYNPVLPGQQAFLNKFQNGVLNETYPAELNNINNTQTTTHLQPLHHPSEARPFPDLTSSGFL
Procedure, shortened: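 24 h compound exposure, 37C, HepG2-derived HG2L7.5c1 cells with DRE-responsive luciferase. Readouts: fluorescence viability, then luminescence at room temperature after 30 min.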

[2] = qHTS assay to identify small molecule antagonists of the peroxisome proliferator-activated receptor gamma (PPARg) signaling pathway - cell viability counter screen (AID 743194); details: Potency: co-treated with 50 nM rosiglitazone unless noted; also: nearly all actives have a fitted effect of over 55% in size; also: potency is read from the fitted curve at half-maximal effect
Procedure, shortened: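 Viability was measured as CellTiter-Glo luminescence in GeneBLAzer PPARg UAS-bla HEK293H cells. These cells had been exposed 17 h at 37 C to compounds together with rosiglitazone at 50 nM final, with the beta-lactamase readout taken in the same wells.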

[3] = qHTS assay for small molecule agonists of the antioxidant response element (ARE) signaling pathway - cell viability counter screen (AID 743203; calls by dose curve; also: nearly all actives have a fitted effect of over 55% in size; also: potency is read from the fitted curve at half-maximal effect)
Procedure, shortened: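 Cells (ARE-bla HepG2, 2,000/well) receive DMSO-dissolved compounds after a 5 hrs rest. Plates incubate 16 hrs at 37C/5% CO2. CellTiter-Glo luminescence is then recorded after 30 min at room temperature.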

[4] = qHTS assay to identify small molecule antagonists of the peroxisome proliferator-activated receptor delta (PPARd) signaling pathway - cell viability counter screen (AID 743213); also: nearly all actives have a fitted effect of over 50% in size; also: potency is read from the fitted curve at half-maximal effect
Procedure, shortened: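 HEK293H cells with the PPARd UAS-bla reporter, co-treated 17 h at 37 C with compounds and L165041 (300 nM final), were lysed with CellTiter-Glo. Luminescence indicated viable cell content.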

[5] = biological target: Peroxisome proliferator-activated receptor delta (Homo sapiens) (UniProt Q03181); experiment: qHTS assay to identify small molecule antagonists of the peroxisome proliferator-activated receptor delta (PPARd) signaling pathway (AID 743215; active = well fitted inhibition curve with a large enough effect in the signal ratio in the repeat runs, not every such curve was filed as active; the % refers to the signal ratio;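 also: cells stimulated with agonist L165041 at 300 nM final during compound exposure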; also: potency is read from the fitted curve at half-maximal effect)
Peroxisome proliferator-activated receptor delta (Homo sapiens), sequence (Q03181 whole entry, looked up): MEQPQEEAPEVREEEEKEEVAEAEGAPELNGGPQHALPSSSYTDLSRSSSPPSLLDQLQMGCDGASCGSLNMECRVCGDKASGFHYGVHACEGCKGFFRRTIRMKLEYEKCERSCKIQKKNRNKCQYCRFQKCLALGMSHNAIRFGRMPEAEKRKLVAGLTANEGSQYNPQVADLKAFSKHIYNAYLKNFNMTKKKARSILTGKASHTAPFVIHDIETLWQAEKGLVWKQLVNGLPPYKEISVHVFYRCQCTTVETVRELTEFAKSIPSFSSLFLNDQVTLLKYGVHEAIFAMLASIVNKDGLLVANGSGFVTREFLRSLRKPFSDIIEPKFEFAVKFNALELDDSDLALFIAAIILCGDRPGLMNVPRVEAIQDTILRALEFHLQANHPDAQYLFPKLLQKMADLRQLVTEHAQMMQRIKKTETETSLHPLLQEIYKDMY
Procedure, shortened: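 Antagonist-mode beta-lactamase reporter screen: HEK293H cells with UAS-bla under PPARd control, stimulated by 300 nM L165041 (final) alongside test compound for 17 h at 37 C, then FRET fluorescence after 2 h substrate incubation.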

[6] = qHTS assay to identify small molecule agonists of the vitamin D receptor (VDR) signaling pathway - cell viability counter screen (AID 743224); also: nearly all actives have a fitted effect of over 50% in size; also: potency is read from the fitted curve at half-maximal effect; as to activity change, negative = cytotoxicity: series mostly up to about 63 µM
Procedure, shortened: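 VDR-bla cell line, quantitative HTS format; 16 h compound incubation (37C, 5% CO2); ATP-based CellTiter-Glo luminescence measured in the reporter assay wells.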

[7] = qHTS assay for small molecule activators of the heat shock response signaling pathway - cell viability counter screen (AID 743209); also: nearly all actives have a fitted effect of over 50% in size; also: potency is read from the fitted curve at half-maximal effect
Procedure, shortened: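 Quantitative HTS format, Tox21 10K library. HeLa cells carrying an HSE-driven beta-lactamase reporter were treated 5 h at 37 C, then assessed for viability by CellTiter-Glo luminescence.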

[8] = qHTS assay to identify small molecule agonists of the peroxisome proliferator-activated receptor delta (PPARd) signaling pathway - cell viability counter screen (AID 743211); also: nearly all actives have a fitted effect of over 55% in size; also: potency is read from the fitted curve at half-maximal effect
Procedure, shortened: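 Luminescent ATP viability assay (CellTiter-Glo, 30 min RT) in UAS-bla HEK293H cells carrying the PPAR delta reporter construct, 3000 cells/well, after a 17 h compound treatment at 37 C.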

[9] = qHTS assay to identify small molecule agonists of the farnesoid-X-receptor (FXR) signaling pathway - cell viability counter screen (AID 743218); also: nearly all actives have a fitted effect of over 45% in size; also: potency is read from the fitted curve at half-maximal effect
Procedure, shortened: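 In GeneBLAzer FXR-UAS-bla HEK 293T cells, compounds act for 16 h at 37 C. Cell viability is then scored in the reporter wells by CellTiter-Glo, 30 min at RT, luminescence.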

[10] = qHTS assay to identify small molecule antagonists of the farnesoid-X-receptor (FXR) signaling pathway - cell viability counter screen (AID 743221; active = well fitted cell-killing curve with a large enough effect in the repeat runs, not every such curve was filed as active; also: nearly all actives have a fitted effect of over 50% in size; also: potency is read from the fitted curve at half-maximal effect)
Procedure, shortened: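 In GeneBLAzer FXR-UAS-bla HEK 293T cells stimulated with 50 uM chenodeoxycholic acid (final), compounds acted for 16 h at 37 C. Viability was assessed afterwards by CellTiter-Glo luminescence.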

[11] = biological target: Peroxisome proliferator-activated receptor gamma (Homo sapiens) (UniProt P37231); experiment: qHTS assay to identify small molecule antagonists of the peroxisome proliferator-activated receptor gamma (PPARg) signaling pathway (AID 743191; calls by dose curve; also: nearly all actives have a fitted effect of over 30% in size; also: potency is read from the fitted curve at half-maximal effect)
Peroxisome proliferator-activated receptor gamma (Homo sapiens), sequence (P37231 whole entry, looked up): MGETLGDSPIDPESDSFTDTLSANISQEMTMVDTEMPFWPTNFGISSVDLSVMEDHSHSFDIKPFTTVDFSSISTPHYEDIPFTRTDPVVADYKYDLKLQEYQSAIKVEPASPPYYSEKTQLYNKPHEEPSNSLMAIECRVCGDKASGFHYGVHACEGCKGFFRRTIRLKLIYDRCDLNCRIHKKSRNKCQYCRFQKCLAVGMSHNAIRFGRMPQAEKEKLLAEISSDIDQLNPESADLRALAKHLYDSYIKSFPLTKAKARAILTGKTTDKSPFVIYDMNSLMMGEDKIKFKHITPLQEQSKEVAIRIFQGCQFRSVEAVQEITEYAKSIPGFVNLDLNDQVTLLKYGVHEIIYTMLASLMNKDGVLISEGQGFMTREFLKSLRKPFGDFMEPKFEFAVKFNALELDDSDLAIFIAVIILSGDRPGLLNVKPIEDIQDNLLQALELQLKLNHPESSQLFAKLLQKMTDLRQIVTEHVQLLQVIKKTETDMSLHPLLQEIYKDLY
Procedure, shortened: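 Beta-lactamase reporter under UAS control in HEK293H PPARg-bla cells; compound treatment 17 h at 37C. Read-out: fluorescence intensity after 1 h room-temperature incubation with LiveBLAzer B/G FRET substrate.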

[12] = biological target: Vitamin D3 receptor (Homo sapiens) (UniProt P11473); experiment: qHTS assay to identify small molecule agonists of the vitamin D receptor (VDR) signaling pathway (AID 743222; calls by dose curve)
Vitamin D3 receptor (Homo sapiens), sequence (P11473 whole entry, looked up): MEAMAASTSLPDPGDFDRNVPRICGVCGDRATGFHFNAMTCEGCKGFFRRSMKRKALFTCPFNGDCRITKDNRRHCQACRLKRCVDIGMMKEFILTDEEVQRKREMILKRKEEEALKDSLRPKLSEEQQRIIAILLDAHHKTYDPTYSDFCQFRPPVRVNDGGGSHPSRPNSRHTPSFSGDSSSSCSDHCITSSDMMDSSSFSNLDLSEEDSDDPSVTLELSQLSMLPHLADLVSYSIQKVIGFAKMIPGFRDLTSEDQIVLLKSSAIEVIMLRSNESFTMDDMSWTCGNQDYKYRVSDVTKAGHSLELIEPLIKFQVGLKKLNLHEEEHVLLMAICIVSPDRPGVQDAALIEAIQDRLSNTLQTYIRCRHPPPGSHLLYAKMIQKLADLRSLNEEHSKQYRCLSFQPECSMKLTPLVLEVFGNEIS
Procedure, shortened: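 Agonist activity measured in VDR-bla reporter cells. Exposure 16 h, 37C, 5% CO2; detection by B/G FRET substrate, 2 h RT.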

[13] = qHTS assay for small molecule agonists of the antioxidant response element (ARE) signaling pathway (AID 743202; active = well fitted activation curve with a large enough effect in the signal ratio in the repeat runs, not every such curve was filed as active; the % refers to the signal ratio)
Procedure, shortened: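 Quantitative high-throughput format in HepG2 cells bearing an integrated ARE-beta-lactamase reporter. Compound exposure lasted 16 h at 37 C, and fluorescence was read 2 h after adding LiveBLAzer B/G substrate at room temperature.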

[14] = biological target: Bile acid receptor (Homo sapiens) (UniProt Q96RI1); experiment: qHTS assay to identify small molecule agonists of the farnesoid-X-receptor (FXR) signaling pathway (AID 743220; active = well fitted activation curve with a large enough effect in the signal ratio in the repeat runs, not every such curve was filed as active; the % refers to the signal ratio)
Bile acid receptor (Homo sapiens), sequence (Q96RI1 whole entry, looked up): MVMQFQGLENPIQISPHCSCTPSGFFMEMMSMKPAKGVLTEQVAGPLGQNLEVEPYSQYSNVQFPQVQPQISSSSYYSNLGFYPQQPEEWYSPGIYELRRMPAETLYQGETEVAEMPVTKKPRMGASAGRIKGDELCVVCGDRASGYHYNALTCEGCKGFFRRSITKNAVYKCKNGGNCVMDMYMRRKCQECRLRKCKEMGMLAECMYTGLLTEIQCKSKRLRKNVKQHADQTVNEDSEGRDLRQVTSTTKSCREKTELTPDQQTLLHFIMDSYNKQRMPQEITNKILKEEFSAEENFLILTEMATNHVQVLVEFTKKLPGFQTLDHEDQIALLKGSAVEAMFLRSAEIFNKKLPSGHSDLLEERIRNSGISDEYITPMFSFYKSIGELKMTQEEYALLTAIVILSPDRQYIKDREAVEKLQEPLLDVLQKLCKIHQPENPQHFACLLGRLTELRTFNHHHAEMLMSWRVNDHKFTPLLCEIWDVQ
Procedure, shortened: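 Beta-lactamase reporter under UAS control in GeneBLAzer FXR HEK 293T cells (5000/well) measured with LiveBLAzer FRET substrate after 2 h at room temperature. Compound exposure lasted 16 h at 37C.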

[15] = biological target: Bile acid receptor (Homo sapiens) (UniProt Q96RI1); experiment: qHTS assay to identify small molecule antagonists of the farnesoid-X-receptor (FXR) signaling pathway (AID 743217; active = well fitted inhibition curve with a large enough effect in the signal ratio in the repeat runs, not every such curve was filed as active; the % refers to the signal ratio)
Procedure, shortened: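 Beta-lactamase reporter under UAS control in HEK 293T cells; compound exposure 16 h at 37 °C in the presence of chenodeoxycholic acid (50 uM final); signal from B/G FRET substrate after 2 h at room temperature.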

[16] = qHTS assay to identify small molecule that activate the aryl hydrocarbon receptor (AhR) signaling pathway - cell viability counter screen (AID 743086);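 also: HepG2 liver cells carrying the AhR DRE luciferase reporter; series mostly up to about 70 µM; nearly all actives have a fitted effect of over 45% in size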
Procedure, shortened: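 Cytotoxicity counter screen: CellTiter-Fluor signal (30 min, 37 C) in 4000 HepG2 cells/well carrying the DRE-luciferase reporter, following 24 h compound exposure at 37 C.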

[17] = biological target: Peroxisome proliferator-activated receptor gamma (Homo sapiens) (UniProt P37231); experiment: qHTS assay to identify small molecule agonists of the peroxisome proliferator-activated receptor gamma (PPARg) signaling pathway (AID 743094; active = well fitted activation curve with a large enough effect in the signal ratio in the repeat runs, not every such curve was filed as active; the % refers to the signal ratio)
Procedure, shortened: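 Stably transfected HEK293H cells (GeneBLAzer PPARg UAS-bla) were incubated with test substances for 17 h at 37C after a 5 h pre-incubation; beta-lactamase activity was then detected by FRET substrate fluorescence.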

[18] = biological target: Peroxisome proliferator-activated receptor delta (Homo sapiens) (UniProt Q03181); experiment: qHTS assay to identify small molecule agonists of the peroxisome proliferator-activated receptor delta (PPARd) signaling pathway (AID 743212; calls by dose curve)
Procedure, shortened: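 HEK293H PPARd-bla cells; 5 h preincubation 37 C/5% CO2; compound (DMSO) 37 C; LiveBLAzer B/G FRET substrate 2 h RT; fluorescence intensity.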

[19] = biological target: Vitamin D3 receptor (Homo sapiens) (UniProt P11473); experiment: qHTS assay to identify small molecule antagonists of the vitamin D receptor (VDR) signaling pathway (AID 743223; active = well fitted inhibition curve with a large enough effect in the signal ratio in the repeat runs, not every such curve was filed as active; the % refers to the signal ratio)
Procedure, shortened: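 Agonist 1alpha,25-dihydroxyvitamin D3 (3 nM in well) was added with each compound to VDR-bla cells preincubated 4 h. Cells stood 16 h at 37C, then FRET substrate 2 h at room temperature; fluorescence intensity recorded.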

[20] = qHTS assay for small molecule activators of the heat shock response signaling pathway (AID 743210; active = well fitted activation curve with a large enough effect in the signal ratio in the repeat runs, with a control signal flat, not every such curve was filed as active; the % refers to the signal ratio; also: potency is read from the fitted curve at half-maximal effect;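 as to activation: HeLa cells with beta-lactamase reporter driven by heat shock elements; series mostly up to about 63 µM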)
Procedure, shortened: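 HeLa HSE-bla cells, overnight plating; cpd in DMSO 5 h, 37 C; LiveBLAzer B/G FRET substrate 2.5 h RT; fluorescence intensity read.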

Fc1ccc(C(OCCN2CCN(CCCc3ccccc3)CC2)c2ccc(F)cc2)cc1
Potency [1]: inactive | Potency [2]: 16.8 µM (active) | Potency [3]: 29.8 µM (active) | Potency [4]: 26.6 µM (active) | Potency [5]: 29.8 µM (active) | Potency [6]: 29.8 µM (active)

CCN1CCC2(CC1)COc1cc3c(cc12)N(C(=O)c1ccc(-c2ccc(-c4nnc(C)o4)cc2C)cc1)CC3
Potency [1]: inactive | Potency [3]: 7.1 µM (active) | Potency [7]: 45.2 µM (active) | Potency [8]: 9.01 µM (active) | Potency [4]: 6.38 µM (active) | Potency [5]: 18 µM (active) | Potency [9]: 14.3 µM (active) | Potency [10]: 45.2 µM (active) | Potency [6]: 35.9 µM (active)

CC(=O)[O][Sn]([c]1ccccc1)([c]1ccccc1)[c]1ccccc1
Potency [1]: inactive | Potency [2]: 0.138 µM (active) | Potency [3]: 0.0344 µM (active) | Potency [4]: 0.275 µM (active) | Potency [9]: 0.0977 µM (active) | Potency [10]: 0.138 µM (active) | Potency [6]: 0.0871 µM (active)

COP(=O)(OC)Oc1ccc([N+](=O)[O-])cc1
Potency [1]: inactive | Potency [11]: 17.4 µM (active) | Potency [3]: inactive | Potency [7]: inactive | Potency [4]: inactive | Potency [9]: inactive | Potency [10]: inactive | Potency [12]: inactive | Potency [6]: inactive

CC(=O)[O-].CC(=O)[O-].CC(=O)[O-].[Sb+3]
activation [1]: 0.374% [at 8.47 µM] | activity change, negative = cytotoxicity [2]: -5.68% [at 5.95 µM, co-treated with 50 nM rosiglitazone] | activation [13]: -8.79% [at 8.36 µM] | viability change, negative = cytotoxic [3]: -9.94% [at 8.36 µM] | activity change, negative = cytotoxicity [7]: 4.7% [at 5.95 µM] | activity change, negative = cytotoxicity [8]: -20.9% [at 5.95 µM] | viability change, negative = cytotoxic [4]: -8.28% [at 6.26 µM] | activity change, negative = cytotoxicity [6]: -16.2% [at 5.95 µM]

O.O.O.O=C([O-])[C@H]([O-])[C@@H]([O-])C(=O)[O-].O=C([O-])[C@H]([O-])[C@@H]([O-])C(=O)[O-].[K+].[K+].[Sb+3].[Sb+3]
Potency [1]: inactive | Potency [2]: inactive | Potency [3]: inactive | Potency [7]: inactive | Potency [4]: inactive | Potency [5]: 12.4 µM (active) | Potency [9]: inactive | Potency [14]: inactive | Potency [10]: inactive | Potency [6]: inactive

Oc1ccc2[nH]cc(CCCCN3CC=C(c4ccccc4)CC3)c2c1
Potency [1]: inactive | Potency [3]: inactive | Potency [7]: inactive | Potency [15]: inactive | Potency [10]: inactive | Potency [6]: inactive

CCN(CC)CCN1C(=O)CN=C(c2ccccc2F)c2cc(Cl)ccc21
Potency [16]: inactive | Potency [17]: inactive | Potency [11]: inactive | Potency [2]: inactive | Potency [3]: inactive | Potency [7]: inactive | Potency [8]: inactive | Potency [18]: inactive | Potency [4]: inactive | Potency [5]: inactive | Potency [15]: inactive | Potency [9]: inactive | Potency [14]: inactive | Potency [10]: inactive | Potency [12]: inactive | Potency [19]: inactive

CN1CCc2cc3c(cc2C1O)OCO3 (centres undefined)
Potency [1]: inactive | Potency [2]: inactive | Potency [3]: inactive | Potency [7]: inactive | Potency [20]: 39.1 µM (active) | Potency [8]: inactive | Potency [9]: inactive | Potency [10]: inactive | Potency [6]: inactive

[O-][Cl+3]([O-])([O-])O
Potency [16]: inactive | Potency [17]: inactive | Potency [11]: inactive | Potency [2]: inactive | Potency [13]: inactive | Potency [3]: inactive | Potency [7]: inactive | Potency [20]: inactive | Potency [8]: inactive | Potency [18]: inactive | Potency [10]: inactive | Potency [6]: inactive

Nc1nc(N)c(N)c(N)n1
Potency [16]: inactive | Potency [17]: inactive | Potency [11]: inactive | Potency [2]: inactive | Potency [13]: inactive | Potency [3]: inactive | Potency [7]: inactive | Potency [4]: inactive | Potency [9]: inactive | Potency [10]: inactive | Potency [19]: inactive | Potency [6]: inactive
